Screening data from PubChem.
M1 ag: activates human CHRM1 receptor. P11229. CHO-K1 hM1, Fluo-8 calcium fluorescence, agonist mode; 0% DMSO, 100% acetylcholine EC100. activation, % at 3 µM. 360,000 tested, 0.33% active. AID 588814;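 active means activation above the run's mean compound activation plus 3 SD, cut at about 16% in these data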;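 further: peak over basal fluorescence ratio within a 140 s kinetic read after compound addition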
ATG4B inh: ATG4B (human) cysteine protease inhibition; Q9Y4P1; ATG4B cleavage of LC3-PLA2, NBD-HPC fluorescence, 1 h; inhibition, % at 8.33 µM; 340,000 tested, 0.51% active; AID 504462; in the data active means inhibition above about 40%
Target sequence (Q9Y4P1 whole entry, looked up): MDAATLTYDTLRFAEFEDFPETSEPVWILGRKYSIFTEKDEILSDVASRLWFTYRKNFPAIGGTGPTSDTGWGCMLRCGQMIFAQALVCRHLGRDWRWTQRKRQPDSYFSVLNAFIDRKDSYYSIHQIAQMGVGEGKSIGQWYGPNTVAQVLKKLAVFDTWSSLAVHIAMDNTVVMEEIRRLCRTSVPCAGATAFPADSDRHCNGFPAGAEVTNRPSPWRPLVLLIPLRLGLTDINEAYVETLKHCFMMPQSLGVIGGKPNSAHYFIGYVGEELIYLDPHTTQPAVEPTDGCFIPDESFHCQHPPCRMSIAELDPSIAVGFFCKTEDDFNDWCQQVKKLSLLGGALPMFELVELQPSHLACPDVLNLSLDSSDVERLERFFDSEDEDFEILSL
M1 antag: human CHRM1 antagonism | CHO-K1 hM1, Fluo-8 calcium fluorescence, ACh EC80 antagonist | inhibition, % at 3 µM | 360,000 tested, 1.3% active;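 active means percent inhibition above its own plate's cutoff, namely the mean of that plate's compound wells plus 3 SD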;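 further: peak over basal fluorescence ratio during 140 s after agonist addition; 0% = ACh EC80 plus DMSO and 100% = DMSO alone without agonist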
Myeloid diff 2: compounds promoting myeloid differentiation | ER-HoxA9 myeloid progenitors, lysozyme-GFP differentiation, flow cytometry | calls only at 10 µM | 360,000 tested, 1% active;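 active means normalized GFP-positive differentiation at or above the plate's own cutoff, the solvent-only control mean plus 3 SD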;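 further: cells exposed to compound for four days before flow analysis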
CHRM1 PAM: human CHRM1 positive allosteric modulation | AID 588819 | activation, % at 3 µM | 360,000 tested, 0.088% active | CHO-K1 hM1, Fluo-8 calcium fluorescence, ACh EC20; 0% = ACh EC20, 100% = maximal ACh | P11229; in the data active means activation above about 19%, passing the limit was not always enough
SKN-1 block: blocks SKN-1 activity in C. elegans; C. elegans VP596 Pgst-4::GFP/RFP ratio, acrylamide-induced, 24 h; inhibition, % at 21.8 µM; 360,000 tested, 0.49% active; AID 624304;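 active means interference check ratio from 0.5 to 1.5 plus GFP to RFP signal ratio inhibition reaching or exceeding a fixed threshold, cut at about 30% in these data, passing the limit was not always enough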
Myeloid diff: compounds promoting myeloid differentiation | 2,300 tested, 2% active | ER-HoxA9 myeloid progenitors, GFP/Mac1 double-positive flow | calls only | AID 651706 | shares compounds with Myeloid diff 2;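 active means share of green or green-and-red cells above 9 and 9% in run 1 or 4 and 3% in run 2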
GFP autofluor: counter-screen for myeloid differentiation promoters: compound fluorescence. ER-HoxA9 myeloid progenitors, no estrogen, GFP autofluorescence flow cytometry; vehicle wells 0%, positive control 100%. 2,300 tested, 7.4% active. fluorescence response, % (no concentration beside the values). shares compounds with Myeloid diff 2;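 active means over 5% cells positive for green fluorescent reporter, or over 2% positive for both it and APC stain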;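 further: range taken on the double positive population between DMSO and positive control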
* = called active by the depositor; i = inactive; · = not tested or not shown; + = active, no number. Shown are actives, neighbours in structure and some others; about 3.5% of the full set was active somewhere.

SMILES | M1 ag | ATG4B inh | M1 antag | Myeloid diff 2 | CHRM1 PAM | SKN-1 block | Myeloid diff | GFP autofluor
CC(=O)Nc1ccc(S(=O)(=O)N(C)CC(=O)OCC(=O)N(CC(C)C)C2CCS(=O)(=O)C2)cc1 (centres undefined) | -2 | -2 | 2 | i | -1 | 9 | · | ·
CCNC(=O)C1(C)CCCN(Cc2ccc(-n3ccnc3)cc2)C1 (centres undefined) | -7 | · | -18 | i | 8 | 8 | · | ·
NC(=O)Nc1ccc(Oc2c(F)c(F)c(F)c(F)c2F)cc1 | 5 | -1 | -8 | i | 10 | 12 | i | 0
O=C(CN1C(=O)c2ccccc2C1=O)NCCOc1ccccc1 | -1 | 4 | -18 | i | 14 | -2 | · | ·
CC(c1ccccc1C(O)(c1ccccc1)c1ccccc1)N(C)C (centres undefined) | 16 | -3 | 27 | i | -32 | -1 | · | ·
CCCCS(=O)(=O)N1CCCC(C(=O)NCC2CCCO2)C1 (centres undefined) | -1 | -3 | -20 | i | 14 | -3 | · | ·
CC1(c2nc3ccccc3[nH]2)c2ccccc2C(=O)N1Cc1ccccc1 (centres undefined) | · | · | · | i | · | -4 | · | ·
O=S1(=O)CC(N2CCN(Cc3ccccc3F)CC2)CN1Cc1cn(Cc2ccc(C(F)(F)F)cc2)nn1 (centres undefined) | · | · | · | i | · | 18 | · | ·
Cn1c(=O)c2cc(NC(=S)NC3CC3)ccc2n1C/C=C/c1ccccc1 | -2 | · | 4 | + | 0 | 0 | i | 0
CC(=O)c1c(N2CCOCC2)[nH]c(-c2ccccc2)nc1=S | -4 | 1 | -12 | + | 11 | 1 | + | 0
CCOC(=O)C1=CCN(S(=O)(=O)c2cccc(Cl)c2)C1c1ccc(Br)cc1 (centres undefined) | -3 | · | 7 | i | -6 | 8 | · | ·
CC(C)OCCCn1c(=S)[nH]c2ccc(N3CCOCC3)cc2c1=O | -4 | -11 | -9 | i | 7 | 11 | · | ·
O=C(NCc1cccnc1)c1cnn2ccccc12 | -4 | 0 | -17 | i | 10 | 0 | · | ·
NC(=S)c1ccc[n+]([O-])c1 | -2 | -11 | -5 | i | 0 | 6 | · | ·
COc1ccc(CC(=O)NC2CCN(CC(=O)N3CCCc4ccccc43)CC2)cc1OC | -6 | 4 | 2 | i | 6 | -14 | i | 0
O=C(Nc1nc(-c2cccnc2)cs1)c1ccc(S(=O)(=O)N2CCOCC2)cc1 | -4 | 2 | -4 | i | 3 | -2 | i | 2
Cc1cccc(N2CCN(C(=O)NCc3ccc(Cl)cc3)CC2)c1 | -4 | -8 | -3 | i | 0 | 14 | i | 0
COc1ccc(S(=O)(=O)N2CCCCC2)cc1NS(=O)(=O)c1ccc(CNC(C)=O)cc1 | 0 | 2 | 4 | i | -8 | 16 | · | ·
COc1ccc(C(=O)Nc2cccc(C(=O)N/N=C/c3ccc(OC)cc3OC)c2)cc1 | -5 | -12 | 2 | i | -3 | 9 | i | 0
O=C(NCCNS(=O)(=O)c1cccc(C(F)(F)F)c1)c1cc(OCC(F)(F)F)ccc1OCC(F)(F)F | -2 | 2 | 7 | i | 0 | -23 | i | 0
Cc1cc(=O)oc(C)c1C(=O)N1CCN(C(c2ccccc2)c2ccccc2)CC1 | -5 | 4 | 5 | i | -2 | 12 | · | ·
CC(OC(=O)Cc1ccccc1[N+](=O)[O-])C(=O)Nc1ccc(Cl)cn1 (centres undefined) | -5 | 3 | 4 | · | -1 | 14 | · | ·
O=C(c1ccccc1)N1CCN2C(=O)c3ccccc3C12c1ccc(Cl)cc1 (centres undefined) | -4 | -6 | 2 | i | -4 | -1 | · | ·
Cc1cccc(N2CCN(C(=O)C3CCN(S(=O)(=O)N4CCOCC4)CC3)CC2C)c1 (centres undefined) | -5 | -3 | 0 | + | -3 | -3 | i | 2
CN(Cc1ccccc1)c1nc(N)nc(Cl)c1C=O | -4 | -3 | -3 | i | -2 | 14 | · | ·
SMILES | M1 ag | ATG4B inh | M1 antag | Myeloid diff 2 | CHRM1 PAM | SKN-1 block | Myeloid diff | GFP autofluor
COc1ccc2nc(C)cc(SCC(=O)NNC(=O)COc3ccc(C)cc3)c2c1 | -6 | -10 | -14 | i | 11 | 20 | i | 0
CCn1c(COc2ccccc2C)nnc1SCC(=O)Nc1cc(C)on1 | 5 | -3 | -10 | + | 12 | -1 | i | 0
CC(c1ccccc1)C1CC(=O)N(c2ccc(C(=O)O)cc2)C1=O (centres undefined) | -1 | 5 | 12 | i | -10 | 10 | · | ·
CCO[C@H]1OC(C(=O)N2CCN(Cc3ccc4c(c3)OCO4)CC2)=C[C@@H](C2CC2)[C@@H]1CCCO | -4 | -6 | -2 | i | 5 | 9 | · | ·
OC(CNCCc1ccccc1)COc1ccc(OCC(O)CNCCc2ccccc2)cc1 (centres undefined) | -8 | -8 | 7 | i | -4 | -17 | · | ·
Fc1ccccc1N1CCN(C2CCCN(Cc3ccccc3C(F)(F)F)C2)CC1 (centres undefined) | -8 | 17 | -3 | + | 0 | 10 | i | 0
O=C(Nc1ccc(S(=O)(=O)N2CCCCC2)cc1)C1CCCN(C(=O)c2ccc(Cl)cc2)C1 (centres undefined) | -6 | 0 | -7 | i | 2 | -4 | i | 2
COc1ccc(/C=N/NC(=O)c2cccc(NC(C)=O)c2)c(OC)c1 | -7 | -3 | -7 | i | 4 | -2 | · | ·
CN(Cc1ccccc1)C(=O)c1[nH]cnc1C(=O)NCCCCCNC(=O)OC(C)(C)C | -5 | -3 | 13 | + | -8 | 11 | i | 1
Cc1ccc(C(=O)Nc2ccc(C(=O)N/N=C/c3ccc(C)o3)cc2)cc1 | -9 | -1 | -15 | + | 11 | 8 | i | 1
CCC1(C)Cc2c(C#N)c(N)n(-c3ccccc3)c(=S)c2CO1 (centres undefined) | -9 | -2 | 14 | i | -9 | 4 | · | ·
CCC(C)Sc1cccc(-c2nc3ccccn3c2NCc2ccccc2)c1 (centres undefined) | -6 | 17 | 25 | i | -17 | 20 | · | ·
CCOC1=C/C(=C/c2c(N)n3nc(-c4ccccc4)sc3nc2=O)C=CC1=O | -3 | 21 | -1 | + | -2 | -4 | i | 5.2*
COc1ccc(C(CCNCc2ccc(OC(C)C)cc2)c2ccccc2OC)cc1 (centres undefined) | 3 | 3 | 1 | i | 10 | 6 | · | ·
CC(C)c1ccc(/C=C(\c2nc3ccccc3[nH]2)S(=O)(=O)c2ccccc2)cc1 | -7 | -11 | -4 | + | 4 | 8 | i | 0
CN(CC(=O)Nc1ccccc1Cl)C(=O)c1ccccc1Sc1ccccc1C#N | -1 | 7 | -14 | i | 9 | 5 | · | ·
COc1ccc(/C=C/C(=O)NCCC(=O)N2CCCN(C)CC2)cc1 | -5 | 3 | -5 | i | 4 | 10 | i | 0
c1ccc2c(c1)CCc1c(-c3ccncc3)n[nH]c1-2 | -5 | -10 | 0 | + | 4 | 8 | i | 0
COc1ccc(N(CC(=O)NC2CCCC2)C(=O)Cn2nnc(-c3ccc(F)cc3)n2)cc1OC | -1 | -11 | 0 | i | 3 | -4 | · | ·
